The panel holds about 83,000 compounds, 20% with a hit somewhere; the sample as a whole holds those more often.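 48-hour exposure, single concentration, 96-well plates; percent growth endpoint where 0 means no net growth. Active: below 10.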 Calls of active or inactive are those of the source.

This assay concerns M14 melanoma. The assay can be described thus: NCI-60 one-dose screen, 48 h (100 = growth as untreated, 0 = no growth, -100 = all killed). The note with it: 10 µM. Here is the method:
Growth inhibition of the M14 human tumor cell line is measured as a screen for anti-cancer activity. Cells are grown in 96 well plates and exposed to the test compound for 48 hours. Compounds are tested at a single concentration, which is 10^-5 M for most compounds. The reported endpoint is percent growth (GI% or GIPRCNT), where numbers from 0 - 100% represent growth inhibition, and numbers from -100% - 0 represent cell death. For example, a value of 40 represents 60% growth inhibition. A value of 0 means no net growth occurred over the course of the experiment. A value of -40 indicates 40% of cells at the beginning of the experiment died by the end of the experiment. A value of -100 means all cells are dead at the end of the experiment.
NCI-60 Human Tumor Cell Lines Screen was performed using the standard one-dose NCI protocol, which is described in more detail at https://dtp.cancer.gov/discovery_development/nci-60/default.htm.
Compounds with GIPRCNT values below 10 were considered active. Activity score was based on GIPRCNT using the following formula: […]
Score is 0 for GIPRCNT values of 100 or above, 50 for GIPRCNT values of 0, and 100 for GIPRCNT values of -100.
On to `Cc1ccc(C(=O)N/C(=C2/OCCN2C)[P+](c2ccccc2)(c2ccccc2)c2ccccc2)cc1`, for which the growth is 82.9% (inactive).
Under `C=CC(=O)Nc1nc(-c2cccc(NS(=O)(=O)c3cccc4c(N(C)C)cccc34)c2)cs1` stands -78.7% (active); under `Cc1cc2c(c(O)c1Br)-c1ncoc1C(=O)[C@]1(C)CC[C@H](C(C)C)[C@H]21`, 18.9% (inactive); under `N#Cc1ccc(NC(=O)CSc2ccc(-c3ccc(Br)cc3)nn2)cc1`, 63.5% (inactive).
On to `COc1cc2c(c(OC)c1OC)C(=O)CC(c1cccc(NC(=O)c3cccc(N)c3)c1)O2` (stereo not given), for which the growth was 96.5% (inactive).
Regarding `CN1CCN(c2ccc(Nc3nc(N4CCN(S(=O)(=O)c5ccc(Cl)cc5)CC4)c4sccc4n3)cc2)CC1`, the growth is -60.6% (active).
As for `CN1CCO/C1=C(/NC(=O)c1ccc(Cl)cc1)[P+](c1ccccc1)(c1ccccc1)c1ccccc1`, the figure is 88.5% (inactive).
For `CCOC(=O)c1c(CSc2ccccc2)n(C)c2cc(CN(C)C)c(O)c(CN(C)C)c12`, the growth was 47.6% (inactive).
Under `O=C(N=Nc1c(O)[nH]c2ccc(Br)cc12)c1ccc2nc(-c3ccccc3)[nH]c2c1` stands -85.9% (active); under `O=c1[nH]n(C(=S)N/N=C/c2ccc(F)cc2)c(=O)c2ccccc12`, 78.1% (inactive); under `O=C(Cc1ccc2c(c1)CN(C1CCC(=O)NC1=O)C2=O)NCc1cccc2ccccc12` (stereo not given), -70.8% (active).
For the compound `Nc1cc(-c2cccc(C(=O)NCc3ccc4c(c3)OCO4)c2)ccn1`, the growth was 108% (inactive).
`N#Cc1c(-c2ccc(F)cc2)nc(SCc2ccc([N+](=O)[O-])cc2)nc1N1CCOCC1`: the growth is 87.7% (inactive).
As for `CNC(=O)c1cc(-c2ccc(NC(=O)Nc3ccc(C)cc3)cc2)nc2cccnc12`, the figure is 116% (inactive).
Under `C=C(C)[C@@H]1CC[C@]2(C)[C@H](CC=C3[C@@H]4CC(C)(C)CC[C@]4(C(=O)N4CCOCC4)CC[C@]32C)[C@@]1(C)CCCN` stands -80% (active); under `COc1ccc(-c2ccc(SCC(=O)Nc3ccc(C#N)cc3)nn2)cc1`, 93% (inactive).
Under `O=C(c1ccc(Cl)cc1)C1[C@H](c2ccccc2Br)[C@@H](c2ccccc2)NC12C(=O)Nc1ccc(Br)cc12` (stereo not given in full) stands 27.5% (inactive); under `COc1cccc(C(N)=Nc2ccc(OCCCCCCn3cncn3)cc2)c1`, 9.26% (active); under `O=C(NC(=S)N1CCN(c2ncnc3c2cnn3-c2ccccc2)CC1)c1ccc(Cl)cc1`, 79.9% (inactive).
With `COc1ccc(C(=O)CSc2nnc(-c3c[nH]c4ccccc34)n2-c2ccccc2)cc1`, the growth was 75.7% (inactive).
As to `N#Cc1c(NC(=O)c2ccc(C(F)(F)F)cc2)sc2c1CCC(=O)C2`, the growth was -78.5% (active).
As for `Cc1ccn2c(C(=O)c3ccccc3)cc(-c3cc(-c4ccc(N(C)C)cc4)c(C#N)c(N)n3)c2c1`, the figure is 81.3% (inactive).
For `O=C1NC(=NC23CC4CC(CC(C4)C2)C3)N/C1=C\c1ccc2ncoc2c1`, the growth is 29.4% (inactive).
Turning to `CC(=O)NS(=O)(=O)c1ccc(NC(=O)CSC2=NC(c3ccccc3)C(C(C)=O)=C(C)N2)cc1` (stereo not given), the growth is 107% (inactive).
Under `O=C(CSc1nnc(-c2ccc3nc(-c4ccccc4)[nH]c3c2)o1)Nc1ccc(Br)cc1` stands 52.3% (inactive); under `CC1(C)[C@@H](NCO)CC[C@]2(C)[C@H]3C(=O)C=C4[C@@H]5C[C@](C)(CO)CC[C@]5(C)CC[C@@]4(C)[C@]3(C)CC[C@@H]12`, 25.5% (inactive); under `COc1ccc(C(=O)Nc2sc3c(c2C#N)CCC(=O)C3)cc1C(F)(F)F`, -16.8% (active).
Under `COc1ccc2[nH]cc(/C=N/Nc3ccc(Br)cn3)c2c1` stands 8.66% (active); under `CCOC(=O)C1=C(N)N(c2ccc(Cl)cc2)C2=C(C(=O)CC(C)(C)C2)C1c1ccc(N2CCOCC2)cc1` (stereo not given), 103% (inactive); under `COc1ccc(N2N=C(c3ccc4c(c3)OCCO4)CC2c2cccc(NC(=O)CCCNS(=O)(=O)c3ccc(F)cc3)c2)cc1` (stereo not given), 81.9% (inactive).
As for `Cc1ccc(-c2cc(-c3cc4ccccc4nc3Cl)[nH]c(=O)n2)cc1`, the figure is 10.2% (inactive); as for `Cc1ccc(C(=O)NNC(=O)CSc2nc3ccccc3c(=O)[nH]2)cc1`, 108% (inactive); as for `COc1ccc(CN2[C@@H](C(=O)NCc3ccc(C(=O)NO)cc3)Cc3c([nH]c4ccccc34)[C@@H]2C2CC2)cc1`, 16.1% (inactive).
For the compound `Nc1nc(Nc2ccc(Cl)cc2)n(Cc2cccc(Br)c2)n1`, the growth was -48.8% (active).
As for `O=C(Nc1cc(Cl)cc(Cl)c1)Nc1cc(Cl)cc(Cl)c1`, the figure is -77.9% (active).
Consider `Nc1nnc(-c2c[nH]c3ncccc23)c(-c2c[nH]c3ccc(Br)cc23)n1`, for which the growth was 50.3% (inactive).
Under `C=C1CC[C@H](C(=C)C)[C@H]2C=C(C)C(=O)C3=C(C(=O)[C@@](C)(O)C3)[C@H]12` stands -30.3% (active).
Under `CCCCCc1ccc(S(=O)(=O)N(C(C)=O)c2cc(-c3csc(N(C)C(C)=O)n3)ccc2N2CCN(C)CC2)cc1` stands -78.1% (active); under `NC1=NC(c2ccccc2Cl)N=C(Nc2nn[nH]n2)N1` (stereo not given), 106% (inactive); under `CCCn1c(=O)c2[nH]c(-c3ccc(OCc4nc5ccc(C)cc5[nH]4)cc3)nc2n(CCC)c1=O`, 59.7% (inactive).

For the origin of these results see PubChem BioAssay (NCI).
